# Measured values: PubChem BioAssay (NCATS)
# Unmarked numbers belong to inactive results. Records with an inconclusive call do not appear. Active and inactive are the calls of the source. Unless noted, calls follow the shape of the dose curve; as a rule, active = well fitted curve in either direction with a large enough effect (not every such curve was filed as active); inconclusive = small, poorly fitted or top-dose-only effect, or another doubt; inactive = flat fitted curve, though single readings scatter.
# Legend:
# [1] = target: Lysosomal acid glucosylceramidase (Homo sapiens) (UniProt P04062); experiment: Glucocerebrosidase-p2 (AID 348; in the data active = potency below about 10 µM; also: potency is read from the fitted curve at half-maximal effect); details: purified GBA, blue fluorogenic substrate, 40 min
# Sequence of Lysosomal acid glucosylceramidase (Homo sapiens) (P04062 whole entry, looked up): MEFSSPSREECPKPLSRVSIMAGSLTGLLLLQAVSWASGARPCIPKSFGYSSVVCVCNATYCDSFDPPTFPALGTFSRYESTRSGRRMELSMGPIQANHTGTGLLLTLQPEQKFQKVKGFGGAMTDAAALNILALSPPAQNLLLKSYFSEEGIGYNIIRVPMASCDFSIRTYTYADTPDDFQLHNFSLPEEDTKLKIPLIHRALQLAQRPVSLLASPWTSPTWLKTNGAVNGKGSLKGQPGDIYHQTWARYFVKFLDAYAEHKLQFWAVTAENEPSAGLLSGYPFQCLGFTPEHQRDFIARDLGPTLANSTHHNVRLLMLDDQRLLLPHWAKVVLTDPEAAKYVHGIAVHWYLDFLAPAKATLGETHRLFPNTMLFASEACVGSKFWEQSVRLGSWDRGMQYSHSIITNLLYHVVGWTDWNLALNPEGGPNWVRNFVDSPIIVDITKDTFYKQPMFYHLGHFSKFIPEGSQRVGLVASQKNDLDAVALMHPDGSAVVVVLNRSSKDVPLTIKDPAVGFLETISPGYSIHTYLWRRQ
# Method in brief: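 Normal human glucocerebrosidase (0.2 nM) with blue fluorogenic substrate (80 uM final) in citrate/phosphate pH 5.9 with 10mM sodium taurocholate, 0.01% tween-20; 40 min RT, NaOH/glycine stop; fluorescence Ex 365/Em 440; AC50 from a titration from 0.6 nM upwards.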
# [2] = AP1 Signaling Pathway (AID 357); details: ME-180 AP-1-bla reporter, EGF-induced, beta-lactamase ratio, 5 h; at 7.69 µM (top of the series) unless noted;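 also: ME-180 reporter cells stimulated with EGF at its EC50 level; % is scaled to controls: 0 for no effect and ±100 for the full control effect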
# Method in brief: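 In this screen, ME-180 cells in Opti-MEM with 0.5% dialyzed FBS received EC50 EGF and compound titrations for 5 h. AP-1 reporter beta-lactamase was detected via CCF4 ratio, giving AC50 for positive and negative modulators.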
# [3] = NFAT Signaling Pathway (AID 444); details: Jurkat NFAT-bla M1, carbachol, beta-lactamase ratio, 5 h; at 7.69 µM (top of the series) unless noted;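 also: carbachol stimulus at about its EC50 of 1 µM final; % is scaled to controls: 0 for no effect and ±100 for the full control effect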
# Method in brief: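 Read-out: CCF4 FRET ratio (460 nm/530 nm) after 1 h RT dye loading, used for %activity and AC50 from titration series. Cells: Jurkat NFAT-β-lactamase/M1 line, treated with compound plus 1 uM carbachol for 5 h, 37 °C.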
# [4] = Stat Signaling Pathway (AID 446); details: ME-180 (cervical carcinoma) SIE beta-lactamase reporter, IL-6 stimulated, 5 h; at 7.69 µM (top of the series) unless noted;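 also: ME-180 cervical cancer cells given 40 pM IL-6 alongside compound; SIE-controlled beta-lactamase reporter measured as 460/530 nm FRET emission ratio; % is scaled to controls: 0 for no effect and ±100 for the full control effect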
# Method in brief: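 FRET read-out (405 nm excitation, 460/530 nm emission) of a beta-lactamase reporter under a STAT-inducible element in ME-180 cervical carcinoma cells. Cells with compound receive 40 pM IL-6 for 5 h. Values are normalised to AC90 stimulation and AC90 JAK-inhibitor controls.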
# [5] = target: Glucocorticoid receptor (Homo sapiens) (UniProt P04150); experiment: GR-GFP Redistribution (AID 450;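 active = compounds whose dose series gives a full or clear partial fitted curve of increased nuclear translocation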; also: potency is read from the fitted curve at half-maximal effect); details: U2OS GR-GFP nuclear translocation, laser cytometry, 2 h
# Sequence of Glucocorticoid receptor (Homo sapiens) (P04150 whole entry, looked up, the tested form may be a part): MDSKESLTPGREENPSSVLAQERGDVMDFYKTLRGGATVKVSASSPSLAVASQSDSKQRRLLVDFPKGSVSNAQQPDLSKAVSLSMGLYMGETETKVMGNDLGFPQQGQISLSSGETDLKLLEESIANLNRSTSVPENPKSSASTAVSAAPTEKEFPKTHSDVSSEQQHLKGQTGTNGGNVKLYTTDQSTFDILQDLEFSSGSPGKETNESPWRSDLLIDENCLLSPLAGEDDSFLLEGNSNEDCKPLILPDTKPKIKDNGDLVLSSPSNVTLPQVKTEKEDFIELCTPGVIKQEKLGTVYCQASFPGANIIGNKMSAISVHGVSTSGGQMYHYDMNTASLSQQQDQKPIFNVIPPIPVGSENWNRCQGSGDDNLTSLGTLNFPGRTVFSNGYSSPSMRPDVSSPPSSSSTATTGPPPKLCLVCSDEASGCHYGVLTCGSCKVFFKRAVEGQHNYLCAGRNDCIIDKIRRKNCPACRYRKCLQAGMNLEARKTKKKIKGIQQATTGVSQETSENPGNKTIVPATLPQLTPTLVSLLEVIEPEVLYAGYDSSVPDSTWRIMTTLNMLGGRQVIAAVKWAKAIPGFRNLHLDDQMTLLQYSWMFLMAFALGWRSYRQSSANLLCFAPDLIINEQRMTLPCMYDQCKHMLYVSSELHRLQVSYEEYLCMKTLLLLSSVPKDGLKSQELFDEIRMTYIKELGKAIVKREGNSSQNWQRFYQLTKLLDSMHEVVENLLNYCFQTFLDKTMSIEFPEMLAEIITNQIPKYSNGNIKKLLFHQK
# [6] = target: Glucocorticoid receptor (Homo sapiens) (UniProt P04150); experiment: GR-EFC Redistribution (AID 451; calls by dose curve; also: potency is read from the fitted curve at half-maximal effect); details: CHO-K1 GR-EFC translocation, beta-gal luminescence, 2 h
# Method in brief: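 Translocation of GR-ED fusion to nuclear EA restores b-gal, read by luminescence after 1 h room-temperature detection. Engineered CHO-K1 biosensor cells, 1,000/well, exposed 2 h at 37 C to titrations up to 46 uM final.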
# [7] = target: Mitogen-activated protein kinase 10 (Mus musculus) (UniProt Q61831); experiment: JNK3 AlphaScreen Assay (AID 530); details: JNK3 lysate, c-Jun phosphorylation; series mostly up to 11.4 µM;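 also: kinase came from lysate of stimulated human HepG2 cells; signal reports phosphorylation of biotinylated GST-cJun 1-79 at Ser73 with 10 µM ATP; % is scaled to controls: 0 for no effect and ±100 for the full control effect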
# Method in brief: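 Kinase buffer: 20 mM Tris-HCl pH 7.6, 10 mM MgCl2, 1 mM DTT, 0.1 mM Na3VO4, 0.01% Tween-20; ATP 10 uM. Substrate biotin-GST-cJun(1-79), enzyme from activated HepG2 lysates. Detection by Ser73 phospho-antibody AlphaScreen.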
# [8] = target: 3',5'-cyclic-AMP phosphodiesterase 4B (Homo sapiens) (UniProt Q07343); experiment: qHTS Assay for Inhibitors of PDE-IV (AID 607; active = well fitted activation curve with a large enough effect in the main read-out, with a control signal flat, not every such curve was filed as active; also: % of control where 0% means no effect); details: HEK293 ACTOne CNG channel cells, membrane potential fluorescence; series mostly up to 22.9 µM
# Sequence of 3',5'-cyclic-AMP phosphodiesterase 4B (Homo sapiens) (Q07343 whole entry, looked up): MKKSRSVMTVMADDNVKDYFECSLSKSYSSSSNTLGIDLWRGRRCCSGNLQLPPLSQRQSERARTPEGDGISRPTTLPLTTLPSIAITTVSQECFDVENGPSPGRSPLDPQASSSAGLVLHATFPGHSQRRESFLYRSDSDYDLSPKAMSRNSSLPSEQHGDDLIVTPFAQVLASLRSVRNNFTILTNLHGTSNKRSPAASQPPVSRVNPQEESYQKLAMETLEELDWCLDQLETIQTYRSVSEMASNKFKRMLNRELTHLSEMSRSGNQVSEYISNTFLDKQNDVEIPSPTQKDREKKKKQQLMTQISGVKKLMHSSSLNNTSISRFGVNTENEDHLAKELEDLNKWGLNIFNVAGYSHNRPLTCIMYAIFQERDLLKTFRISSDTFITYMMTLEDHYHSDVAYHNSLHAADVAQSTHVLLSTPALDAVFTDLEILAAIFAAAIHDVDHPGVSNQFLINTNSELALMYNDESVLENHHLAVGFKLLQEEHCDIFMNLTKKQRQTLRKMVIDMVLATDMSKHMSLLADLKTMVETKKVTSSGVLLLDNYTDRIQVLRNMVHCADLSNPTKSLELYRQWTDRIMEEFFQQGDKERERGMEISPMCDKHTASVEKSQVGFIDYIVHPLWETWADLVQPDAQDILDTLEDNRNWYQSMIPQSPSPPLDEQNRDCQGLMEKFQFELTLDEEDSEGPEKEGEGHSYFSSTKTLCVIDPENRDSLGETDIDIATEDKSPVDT
# Method in brief: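 Cell-based read-out of cAMP via a modified cyclic nucleotide-gated channel and membrane potential dye (535/590 nm) in HEK293 cells expressing PDE4 endogenously. Compounds tested up to 22.9 uM final; 100 uM RO 20-1724 reference.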
SMILES,Potency [1] [µM],"activity change, negative = inhibition [2] [%]","activity change, negative = inhibition [3] [%]","activity, negative = inhibition [4] [%]",Potency [5],Potency [6] [µM],Potency [7],Potency [8]
Cc1ccc2nc(-c3ccc(NC(=O)c4ccc(N)cc4)c(S(=O)(=O)O)c3)sc2c1,> 11.4,-3.73,12.1,-11.4,> 46 µM,> 9.22,inactive,inactive
CC1(C)CC(Nc2ccc(Nc3ccccc3)cc2)CC(C)(C)N1,> 11.4,-24.4,6.65,-6.18,> 46 µM,> 9.22,inactive,inactive
O=C1C(=O)c2ccccc2C(O)=C1Cc1ccccc1,> 11.4,-5.11,4.13,-11.8,> 46 µM,> 9.22,inactive,inactive
N[C@@H](CSc1nc2ccccn2c1[N+](=O)[O-])C(=O)O,> 11.4,-2.33,9.56,-1.41,> 46 µM,> 9.22,inactive,inactive
COc1cc(NCC[C@@H]2CCCCN2)c2ncccc2c1,> 11.4,28.5,-23.9,13.7,> 46 µM,> 9.22,inactive,inactive
CN(C)Cc1cc(C(C)(C)C)cc(CN(C)C)c1O,> 11.4,12.4,3.21,-1.5,> 46 µM,> 9.22,inactive,inactive
Nc1nc2c(c(=O)[nH]1)CN(CCCN1CCOCC1)CN2,> 11.4,1.77,5.13,12.2,> 46 µM,> 9.22,inactive,inactive
CN(C)Cc1cc(C(=O)O)cc(CN(C)C)c1O,> 11.4,4.91,3.37,-1.77,> 46 µM,> 9.22,inactive,inactive
O=C(O)CCc1ccc(-c2ccccc2)[nH]1,> 11.4,2.27,13.2,1.73,> 46 µM,> 9.22,inactive,inactive
COC(=O)c1cc(-c2ccc3ccccc3c2)[nH]c(=O)c1C#N,> 11.4,-3.94,1.77,-1.42,> 46 µM,> 9.22,inactive,inactive
NCCNC[C@H](O)CO,> 11.4,-9.92,7.58,3.6,> 46 µM,> 9.22,inactive,inactive
NCCOC[C@H](N)C(=O)O,> 11.4,3.26,11.6,-1.46,> 46 µM,> 9.22,inactive,inactive
Cc1cc(O)c(C(C)C)cc1CN1CCCCC1,> 11.4,10.4,-29.6,5.31,> 46 µM,> 9.22,inactive,inactive
O=[N+]([O-])c1ccc2c(c1)c(S(=O)(=O)O)cc1nonc12,> 11.4,-3.17,6.23,19.1,> 46 µM,> 9.22,inactive,inactive
Nc1c(S(=O)(=O)O)cc(S(=O)(=O)O)c2ccc(N=Nc3ccccc3)c(O)c12,> 11.4,1.28,-3.14,-2.56,2.59 µM (active),> 9.22,inactive,inactive
NC(=O)C/C=C\CC(N)=O,> 11.4,1.15,10.3,-3.27,> 46 µM,> 9.22,inactive,inactive
